Each structure is given as a SMILES string. Hit rate of the full screen: of about 16,000 compounds, about 5,100 (32%) were called active. Another 25% or so got no clear call; they are omitted. Calls follow the shape of the dose curve; as a rule, active = well fitted curve in the direction sought with a large enough effect; inconclusive = small, poorly fitted or top-dose-only effect, or effect the other way; inactive = no such curve, though single readings can be large or run the other way. The list shows a part of the results.
% is scaled to controls: 0 for no effect and ±100 for the full control effect.

Chain of Cytochrome P450 3A4 (Homo sapiens) (P08684 whole entry, looked up): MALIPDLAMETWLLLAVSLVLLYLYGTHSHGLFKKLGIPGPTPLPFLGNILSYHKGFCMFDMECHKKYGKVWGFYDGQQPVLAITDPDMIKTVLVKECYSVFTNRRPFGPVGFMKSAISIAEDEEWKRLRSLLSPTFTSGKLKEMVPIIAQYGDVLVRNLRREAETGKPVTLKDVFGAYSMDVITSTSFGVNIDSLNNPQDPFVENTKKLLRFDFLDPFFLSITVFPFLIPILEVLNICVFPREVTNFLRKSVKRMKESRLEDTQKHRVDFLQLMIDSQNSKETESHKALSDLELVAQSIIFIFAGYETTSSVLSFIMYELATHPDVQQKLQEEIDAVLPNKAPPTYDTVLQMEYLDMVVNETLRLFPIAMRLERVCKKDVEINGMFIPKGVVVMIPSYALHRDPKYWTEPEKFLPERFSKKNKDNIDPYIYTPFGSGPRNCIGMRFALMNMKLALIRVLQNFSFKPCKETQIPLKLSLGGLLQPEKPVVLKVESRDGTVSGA

This test has as its target Cytochrome P450 3A4 (Homo sapiens) (UniProt P08684). Briefly: Cytochrome panel assay with activity outcomes. The settings on record: recombinant CYP, pro-luciferin dealkylation, luminescence, p450-cyp3a4; series mostly up to 57.1 µM; activity, negative = inhibition: at the top concentration.
For `c1ccc2c(c1)Sc1ccccc1N2C[C@H]1CN2CCC1CC2`, the activity, negative = inhibition is -6.51% [at 11.4 µM] (inactive). For the compound `N[C@@H](Cc1cc(Br)c(O)c(Br)c1)C(=O)O`, the activity, negative = inhibition was -16.7% [at 11.4 µM] (inactive). Turning to `CN1C2CCC1CC(OC(=O)c1ccc(Cl)cc1)C2` (stereo unspecified), the “activity, negative = inhibition” value is 0.0365% (inactive). On the same count and under the same terms, under `CCCCc1nc2ccccc2c(=O)n1-c1ccc(Cl)cc1[N+](=O)[O-]` stands 15.8% (inactive); under `Cc1nc(-c2ccc(-c3ccc(C(=O)N4CCc5cc6c(cc54)C4(CCN(C)CC4)CO6)cc3)c(C)c2)no1`, -15.2% (inactive); under `CCN1CCN(Cc2cc(OC)c(OC)cc2[N+](=O)[O-])CC1`, 16.1% (inactive). As for `Cc1ccc2c(c1)C1CN(C)CCC1N2C(=O)Nc1cccc(Cl)c1` (stereo unspecified), the “activity, negative = inhibition” value was -26.5% (inactive).

Consider `COC(=O)N1CCC2(CCCN(C)C2)CC1`, for which the activity, negative = inhibition entry was “inactive”. In general, AC50 refers to the concentration giving half of the maximal activity seen. In the case of `C=CCN1C[C@H](C)N([C@H](c2ccc(C(=O)N(CC)CC)cc2)c2cccc(O)c2)C[C@H]1C`, the AC50 was 12600 nM (active). On to `CC(O)(CS(=O)(=O)c1ccccc1)C(=O)Nc1cccc(C(F)(F)F)c1` (stereo unspecified), for which the AC50 is 4470 nM (active).

On to `C[C@H](c1ccccc1)N1CCN([C@@H](C)c2ccccc2)CC1`, for which the activity, negative = inhibition was -13.4% [at 11.4 µM] (inactive). Turning to `CC(O)(CS(=O)(=O)c1cccc(C(F)(F)F)c1)C(=O)Nc1cccc(C(F)(F)F)c1` (stereo unspecified), the AC50 is 1410 nM (active). `NC[C@H](O)c1ccc(O)cc1`: the activity, negative = inhibition entry was “inactive”. Turning to `Cc1cc[c]([Sb]2[O][C@H]([C@H](O)[C@H](O)C(=O)O)[C@@H](CO)[O]2)cc1`, the “activity, negative = inhibition” value was 0.934% [at 11.4 µM] (inactive). On the same count and under the same terms, as for `O=C(O)Cc1cccnc1C(=O)O`, the entry is “inactive”. Take `c1cncc(CNc2cc(-c3ccc4c(c3)OCO4)ncn2)c1`: the AC50 is 794 nM (active). With `CN(C)CCCc1c[nH]c2ccccc12`, the activity, negative = inhibition was -0.0212% [at 11.4 µM] (inactive). In the case of `CCOC(=O)N(c1ccccc1)P1(=S)OCCO1`, the activity, negative = inhibition is -25.1% [at 11.4 µM] (inactive).

Turning to `COc1ccc(OCC(=O)Nc2ccc(Cl)cc2C(=O)c2ccccc2)cc1`, the half-maximal activity concentration (AC50) was 2240 nM (active).

Take `CC(C)CCC[C@@H](C)[C@@H]1CC[C@@H]2[C@H]3CC[C@H]4C[C@@H](N)CC[C@@]4(C)[C@@H]3CC[C@]21C`: the “activity, negative = inhibition” value is 0.227% [at 11.4 µM] (inactive). Same read-out and setting: as for `C[C@]12CC[C@@H]3[C@H](CCC4=CC(=O)CC[C@]43C)[C@]1(O)CC[C@@]2(O)C(=O)CO`, the figure is -0.348% [at 11.4 µM] (inactive). Take `Cc1ncsc1CCCl`: the “activity, negative = inhibition” value is 6.86% (inactive). `C[C@H]1CC[C@]2(OC1)O[C@@H]1C[C@@H]3[C@@H]4CC[C@H]5C[C@@H](O)CC[C@]5(C)[C@@H]4CC(=O)[C@@]3(C)[C@H]1[C@@H]2C`: the activity, negative = inhibition is -5.6% [at 25.6 µM] (inactive). On to `O=C1c2cc([N+](=O)[O-])ccc2-c2ccc3c4ccc5c6c(ccc(c7ccc1c2c73)c64)C(=O)c1cc([N+](=O)[O-])ccc1-5`, for which the “activity, negative = inhibition” value is -21% [at 11.4 µM] (inactive). Regarding `Cc1ccc(C(=O)C2C(=O)c3ccccc3C2=O)cc1`, the activity, negative = inhibition is -18.3% [at 11.4 µM] (inactive). Turning to `CC(O)(CS(=O)(=O)c1cccc(C(F)(F)F)c1)C(=O)Nc1ccc(C(F)(F)F)cc1` (stereo unspecified), the concentration at half-maximal activity (AC50) was 1410 nM (active).

The record behind these values is PubChem BioAssay AID1851 (National Center for Advancing Translational Sciences (NCATS), 2009).
